Drawing on the OligoGym collection, this text covers sensor-assay potency score (higher = more potent) for 40 sequences.
Further: reference of the scale not given here.

For one assay, the target named is AATK. The assay is described as follows: pooled miR-30 sensor sort-seq; sequence = guide strand. The settings on record: shRNA.
Consider ATAGTCACCAATCTTCACCGTC, for which the sensor-assay potency score (higher = more potent) came to 0.047.
For TCGGTAGGGATTCTTCTCGTTG, the sensor-assay potency score (higher = more potent) is -0.77.
Take TTCACCGTCAGGTCAGCCGTGA: the sensor-assay potency score (higher = more potent) is -0.0686.
TTCTGATCTCAGCGGAACCGGG: the sensor-assay potency score (higher = more potent) was -1.21.
As for TTGCCTTCTGATCTCAGCGGAA, the sensor-assay potency score (higher = more potent) was -0.981.
Consider TAGCTCATCCTCGCCAGTCAGC, for which the sensor-assay potency score (higher = more potent) is -1.1.
For TAGTTCTCGGTGTCATAGCCAC, the sensor-assay potency score (higher = more potent) is -0.895.
For TTGTACTCAAAATTGAGGCCTC, the sensor-assay potency score (higher = more potent) worked out at 0.126.
With AACTGCATCACCTCGTACCAGC, the sensor-assay potency score (higher = more potent) was -1.29.

Another assay concerns the target ABCA10. The description is as above. The settings on record: shRNA.
For TTTATTTTAGCAAATACCCTGA, the sensor-assay potency score (higher = more potent) is -0.0638.
On to TTATTAACGATTAACAGGCTGG, for which the sensor-assay potency score (higher = more potent) was -0.301.
As to TTAGACAGAAATACTTTCCTAT, the sensor-assay potency score (higher = more potent) was 0.661.
In turn, TATTCTTTTATAACATTTCTGA had a sensor-assay potency score (higher = more potent) of 0.0597.
Take TTCTTTTATAACATTTCTGATT: the sensor-assay potency score (higher = more potent) is -1.16.
For the sequence TTATTTTTTCTCCACTTGCGAA, the sensor-assay potency score (higher = more potent) is -1.28.
In turn, TTGAACATCTTCATCTTCTTCT had a sensor-assay potency score (higher = more potent) of 1.07.
TTCATTTATTCTATTGTCCAGA: the sensor-assay potency score (higher = more potent) is -0.279.
As to TTCTTCTTCGGGCTCTTCCGGA, the sensor-assay potency score (higher = more potent) is -0.863.
For TTTATCATCAACATTTCCCAGC, the sensor-assay potency score (higher = more potent) is -0.195.
Take TATCACTAAATATAACTCCCAC: the sensor-assay potency score (higher = more potent) is -0.516.

For another assay, the target named is ABCB11. Described as above. The settings on record: shRNA.
Regarding TTGCACTCAGTACAACTGCAGA, the sensor-assay potency score (higher = more potent) was -1.15.
For the sequence TTTGCTGTCATGACCATCTATC, the sensor-assay potency score (higher = more potent) is -0.277.
For TACAACTGCAGAGATCACCCTG, the sensor-assay potency score (higher = more potent) is 0.317.
As for TTAGCTTTTGCATAACTTGGGG, the sensor-assay potency score (higher = more potent) was -0.00733.
As to TAGACTTATGATCTACAACAGC, the sensor-assay potency score (higher = more potent) was -1.33.
As for TTCTTGTAACTCAACGTCGTAG, the sensor-assay potency score (higher = more potent) was -0.168.
Turning to TAGCTTTTGCATAACTTGGGGT, the sensor-assay potency score (higher = more potent) was 0.0681.
Same read-out and setting: with TTCTTCTCATCTTGTAACCTTG the figure was -0.836; with TAACCATCTTCTGACATGCAGT, -1.16; with TTGACTATCATCCCGATCTGAG, -0.211.
In the case of TAGAGTGAAGTAAACACCTTTC, the sensor-assay potency score (higher = more potent) was -0.144.

The next assay has as its target ABCD4. Described as above. As to conditions: shRNA.
As for ATACCAGTTCCAGTCCACCTGC, the sensor-assay potency score (higher = more potent) is -0.984.
As for TAGAAGAGTCGGGCAAAGGAGA, the sensor-assay potency score (higher = more potent) is -1.06.
The same measure, in the same setting: with ATCTGCATGTGCTTGAACCTAA the figure was -0.448; with TAGTAGACGAGGGTGAACGGGG, -0.612; with TTCGCTGTCAGTCCTCCTGGTC, -0.858.
Turning to TGCGATGACAACGTAACTCAGG, the sensor-assay potency score (higher = more potent) is -0.631.
Regarding TAGTCAAAGGTGTTGATGCCGA, the sensor-assay potency score (higher = more potent) was -0.776.
Regarding TCTCATCATCGGCAGAACCTGA, the sensor-assay potency score (higher = more potent) was -0.963.
Consider ATGAGCTGGGTGAAGCAGCTGA, for which the sensor-assay potency score (higher = more potent) was -0.109.
